Results taken from the supplement of paper PMC3545927.
The other results are listed elsewhere or left out. How many sequences the whole screen found active is unknown.

Molecular target: furin, P09958
Assay: furin cleavage Z-score vs untreated control; higher = more cleavage, active = 3.5 or more, inactive = 1 or less, 8 variable residues between constant flanks
How it was run: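 Purified furin cleaved 8-mer peptides that were fused to a cDNA oligonucleotide and held on magnetic beads by their N-terminus. Each 0.01 ml reaction used a 1:10 enzyme:substrate ratio in 50 mM HEPES pH 7.5 with CaCl2 and NaCl and ran 7.5, 15 or 30 min. Released DNA was adapter-tagged by PCR and sequenced, and read counts gave abundance. The cleavage Z-score came from log counts against furin-free reactions, lowess-adjusted and scaled by median absolute deviation.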

Chain of furin, P09958 (P09958 whole entry): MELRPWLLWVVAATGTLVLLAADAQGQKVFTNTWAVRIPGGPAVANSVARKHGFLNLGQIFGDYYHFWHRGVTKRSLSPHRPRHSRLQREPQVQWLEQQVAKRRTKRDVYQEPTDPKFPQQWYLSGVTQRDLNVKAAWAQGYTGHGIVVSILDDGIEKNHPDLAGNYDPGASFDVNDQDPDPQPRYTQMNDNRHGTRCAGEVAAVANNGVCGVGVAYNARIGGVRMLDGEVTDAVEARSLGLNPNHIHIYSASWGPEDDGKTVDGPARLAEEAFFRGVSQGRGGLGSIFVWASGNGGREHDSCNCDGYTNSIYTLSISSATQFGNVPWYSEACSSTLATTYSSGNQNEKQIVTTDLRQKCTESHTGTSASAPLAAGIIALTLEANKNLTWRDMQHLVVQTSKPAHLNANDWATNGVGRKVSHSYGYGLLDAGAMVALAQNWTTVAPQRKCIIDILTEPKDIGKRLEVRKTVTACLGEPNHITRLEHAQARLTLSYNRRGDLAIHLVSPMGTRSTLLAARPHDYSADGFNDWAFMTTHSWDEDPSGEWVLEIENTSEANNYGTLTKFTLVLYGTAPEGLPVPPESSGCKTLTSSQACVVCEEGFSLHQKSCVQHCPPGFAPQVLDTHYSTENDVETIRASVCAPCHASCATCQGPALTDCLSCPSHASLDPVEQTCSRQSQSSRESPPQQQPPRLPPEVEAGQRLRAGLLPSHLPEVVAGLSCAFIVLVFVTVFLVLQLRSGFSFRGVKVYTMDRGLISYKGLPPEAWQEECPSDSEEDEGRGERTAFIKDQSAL

| Sequence | furin cleavage Z-score (7.5 min) | furin cleavage Z-score (15 min) | furin cleavage Z-score (30 min) |
| --- | --- | --- | --- |
| CAVYHGAGTRAGNASASA [HC701] | -1.21 (inactive) | -0.779 (inactive) | -0.813 (inactive) |
| CALLMCAVHPAGNASASA [HC598] | -0.584 (inactive) | -1.05 (inactive) | -0.438 (inactive) |
| CALERRSVYTAGNASASA [FS-1986] | -0.7 (inactive) | 0.537 (inactive) | -0.997 (inactive) |
| CAKTPCSGSWAGNASASA [HC1834] | -1.42 (inactive) | -1.89 (inactive) | -1.1 (inactive) |
| CAQREVPCHRAGNASASA [HC2442] | 1.83 | 1.74 | 0.0102 (inactive) |
| CALMRRRRRKAGNASASA [FS-1599] | 8.11 (active) | 10.6 (active) | 8.59 (active) |
| CAWTVYHGAGAGNASASA [HC700] | -0.0993 (inactive) | 1.58 | 1.31 |
| CASTVRSLRSAGNASASA [FS-566] | 2.72 | 4.24 (active) | 4.81 (active) |
| CAIKKRSLRSAGNASASA [FS-1345] | 6.68 (active) | 5.55 (active) | 5.16 (active) |
| CASTPCSAHSAGNASASA [HC2577] | -0.571 (inactive) | 0.484 (inactive) | 1.4 |
| CARRRKSASDAGNASASA [FS-2074] | -0.354 (inactive) | -0.175 (inactive) | 0.845 (inactive) |
| CAEVPCHRPIAGNASASA [HC2404] | 0.502 (inactive) | -0.467 (inactive) | 1.19 |
| CAVVCCSQSYAGNASASA [HC2062] | 1.31 | 2.95 | 0.942 (inactive) |
| CARTHRSKRSAGNASASA [FS-957] | 11.6 (active) | 11.5 (active) | 8.26 (active) |
| CALSHRSKRSAGNASASA [FS-1031] | 12.7 (active) | 12.6 (active) | 11.4 (active) |
| CARHRRILQAAGNASASA [FS-2025] | -0.809 (inactive) | 0.0867 (inactive) | -0.324 (inactive) |
| CARRRKDDYAAGNASASA [FS-2073] | 0.651 (inactive) | 0.661 (inactive) | -1.05 (inactive) |
| CARRRRDHHMAGNASASA [FS-1838] | 7.82 (active) | 8.82 (active) | 7.36 (active) |
| CARRRRDLGGAGNASASA [FS-1866] | 3.6 (active) | 2.23 | 1.75 |
| CARRRRDTHFAGNASASA [FS-2785] | 8.52 (active) | 11.4 (active) | 10.2 (active) |
| CARRRRRPGGAGNASASA [FS-3065] | -0.191 (inactive) | -1.18 (inactive) | -0.53 (inactive) |
| CARRRRDLQAAGNASASA [FS-2075] | 8.41 (active) | 10.5 (active) | 8.73 (active) |
| CARRRGDSRGAGNASASA [HC732] | -0.828 (inactive) | -0.656 (inactive) | -0.847 (inactive) |
| CAVVCCSHSYAGNASASA [HC2055] | 1.14 | -0.432 (inactive) | 0.703 (inactive) |
| CAGEECSQHLAGNASASA [HC1676] | 0.0385 (inactive) | 1.42 | -0.903 (inactive) |
| CARRRRDLGSAGNASASA [FS-2517] | 10.6 (active) | 10 (active) | 9.26 (active) |
| CANEITLTHPAGNASASA [HC977] | -0.433 (inactive) | 0.337 (inactive) | 0.088 (inactive) |
